Source: publication PMC11574364

What follows are sequences tested against T1, STAU2(4) (Homo sapiens, UniProt Q9NUL3) (assay: protein domain microarray probed with biotinylated miRNA; Domain array: 20 mM Tris-HCl pH 7.4, 200 mM KCl, 0.2 mM EDTA, 0.05% NP40, 2 ug/ul heparin, overnight 4 C. ORF array: PBS pH 7.0 with RNase inhibitor, 100 ng RNA; high values mean tight binding). Details: ssRNA.
T1 sequence: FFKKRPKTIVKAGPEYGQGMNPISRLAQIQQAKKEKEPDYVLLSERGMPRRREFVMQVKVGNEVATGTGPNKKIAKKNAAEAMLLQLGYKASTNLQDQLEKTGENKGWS

Question: UGAGGUAGUAGGUUGUGUGGUU was tested. Which binding signal did it give?
Answer: 275.8 ± 2.53 fluorescence intensity

Question: Which binding signal does the source give for AGAGGUAGUAGGUUGCAUAGUU here?
Answer: 100.36 ± 0.0283 fluorescence intensity

Question: For UGAGGUAGUAGGUUGUAUAGUU, which binding signal is on record?
Answer: 31.34 ± 0.269 fluorescence intensity

Question: For UGAGGUAGUAGGUUGUAUGGUU, which binding signal is on record?
Answer: 168 ± 2.52 fluorescence intensity

Question: With CAGUGCAAUGAUGAAAGGGCAU as the sequence, how does the binding signal read?
Answer: 92.53 ± 0.0283 fluorescence intensity

These sequences were tested against T2, RBM19(1) (Homo sapiens, UniProt Q9Y4C8) in the same assay as above. Details: ssRNA.
T2 sequence: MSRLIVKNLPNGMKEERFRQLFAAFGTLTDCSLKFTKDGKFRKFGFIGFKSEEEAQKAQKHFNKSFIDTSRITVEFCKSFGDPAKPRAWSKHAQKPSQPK

Question: How did the binding signal turn out when UGAGGUAGUAGGUUGUGUGGUU was run?
Answer: 592 ± 96.6 fluorescence intensity

Question: How did the binding signal turn out when AGAGGUAGUAGGUUGCAUAGUU was run?
Answer: 400 ± 17.2 fluorescence intensity

Question: UAGCUUAUCAGACUGAUGUUGA was tested. Which binding signal did it give?
Answer: 37.3 ± 6.15 fluorescence intensity

Question: UGAGGUAGUAGGUUGUAUAGUU was tested. Which binding signal did it give?
Answer: 132 ± 21 fluorescence intensity

Question: Which binding signal does the source give for UGAGGUAGUAGGUUGUAUGGUU here?
Answer: 519 ± 35.8 fluorescence intensity

Question: With CAGUGCAAUGAUGAAAGGGCAU as the sequence, how does the binding signal read?
Answer: 249 ± 33.6 fluorescence intensity

These sequences were tested against T3, RBM11 (Homo sapiens, UniProt P57052) in the same assay as above. Details: ssRNA.
T3 sequence: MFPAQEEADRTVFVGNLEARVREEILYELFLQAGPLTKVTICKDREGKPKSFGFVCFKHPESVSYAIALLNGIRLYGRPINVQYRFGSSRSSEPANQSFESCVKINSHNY

Question: For UGAGGUAGUAGGUUGUGUGGUU, which binding signal is on record?
Answer: 26.6 ± 2.58 fluorescence intensity

Question: AGAGGUAGUAGGUUGCAUAGUU was tested. Which binding signal did it give?
Answer: 28 ± 4.14 fluorescence intensity

Question: How did the binding signal turn out when UGAGGUAGUAGGUUGUAUGGUU was run?
Answer: 36.7 ± 5.74 fluorescence intensity

Question: Which binding signal does the source give for CAGUGCAAUGAUGAAAGGGCAU here?
Answer: 25.7 ± 8.53 fluorescence intensity

These sequences were tested against T4, RAVER1 (Homo sapiens, UniProt Q8IY67) in the same assay as above. Details: ssRNA.
T4 sequence: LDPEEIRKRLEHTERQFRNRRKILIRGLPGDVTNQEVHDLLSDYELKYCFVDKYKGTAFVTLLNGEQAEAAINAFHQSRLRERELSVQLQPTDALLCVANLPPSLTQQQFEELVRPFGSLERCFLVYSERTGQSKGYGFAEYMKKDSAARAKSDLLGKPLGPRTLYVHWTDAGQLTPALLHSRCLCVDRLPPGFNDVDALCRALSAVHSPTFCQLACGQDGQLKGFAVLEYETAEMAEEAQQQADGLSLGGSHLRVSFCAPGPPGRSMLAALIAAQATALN

Question: With UGAGGUAGUAGGUUGUGUGGUU as the sequence, how does the binding signal read?
Answer: 22.3 ± 5.17 fluorescence intensity

Question: For UGAGGUAGUAGGUUGUAUAGUU, which binding signal is on record?
Answer: 21.1 ± 4.28 fluorescence intensity

Question: UGAGGUAGUAGGUUGUAUGGUU was tested. Which binding signal did it give?
Answer: 26.62 ± 0.0495 fluorescence intensity

These sequences were tested against T5, REXON (Homo sapiens, UniProt Q96IC2) in the same assay as above. Details: ssRNA.
T5 sequence: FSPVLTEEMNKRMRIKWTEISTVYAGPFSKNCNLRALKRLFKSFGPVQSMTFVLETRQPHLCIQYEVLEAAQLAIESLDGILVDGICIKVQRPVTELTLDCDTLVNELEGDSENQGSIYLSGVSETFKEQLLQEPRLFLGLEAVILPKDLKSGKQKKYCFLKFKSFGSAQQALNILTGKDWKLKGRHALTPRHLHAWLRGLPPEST

Question: With UGAGGUAGUAGGUUGUGUGGUU as the sequence, how does the binding signal read?
Answer: 198.5 ± 0.0919 fluorescence intensity

Question: How did the binding signal turn out when AGAGGUAGUAGGUUGCAUAGUU was run?
Answer: 106 ± 7.17 fluorescence intensity

Question: How did the binding signal turn out when UGAGGUAGUAGGUUGUAUAGUU was run?
Answer: 30.1 ± 0.375 fluorescence intensity

Question: Which binding signal does the source give for UGAGGUAGUAGGUUGUAUGGUU here?
Answer: 102 ± 6.23 fluorescence intensity

Question: CAGUGCAAUGAUGAAAGGGCAU was tested. Which binding signal did it give?
Answer: 88.4 ± 1.34 fluorescence intensity

What follows are sequences tested against IGF2BP2(1-2) (Homo sapiens, UniProt Q9Y6M1) in the same assay as above. Details: ssRNA.
IGF2BP2(1-2), sequence (Q9Y6M1 176-362): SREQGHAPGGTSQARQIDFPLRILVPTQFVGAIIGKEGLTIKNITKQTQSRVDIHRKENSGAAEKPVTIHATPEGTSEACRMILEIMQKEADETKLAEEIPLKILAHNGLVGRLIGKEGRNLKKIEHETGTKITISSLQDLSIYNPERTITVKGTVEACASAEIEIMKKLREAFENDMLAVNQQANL

Question: For UGAGGUAGUAGGUUGUGUGGUU, which binding signal is on record?
Answer: 31.4 ± 2.92 fluorescence intensity

Question: For AGAGGUAGUAGGUUGCAUAGUU, which binding signal is on record?
Answer: 23 ± 1.49 fluorescence intensity

Question: With UGAGGUAGUAGGUUGUAUGGUU as the sequence, how does the binding signal read?
Answer: 26.07 ± 0.24 fluorescence intensity

Question: How did the binding signal turn out when CAGUGCAAUGAUGAAAGGGCAU was run?
Answer: 24.1 ± 3.02 fluorescence intensity

The sequences below were run against FXR1(1-2) (Homo sapiens, UniProt P51114) in the same assay as above. Details: ssRNA.
FXR1(1-2), sequence (P51114 201-372): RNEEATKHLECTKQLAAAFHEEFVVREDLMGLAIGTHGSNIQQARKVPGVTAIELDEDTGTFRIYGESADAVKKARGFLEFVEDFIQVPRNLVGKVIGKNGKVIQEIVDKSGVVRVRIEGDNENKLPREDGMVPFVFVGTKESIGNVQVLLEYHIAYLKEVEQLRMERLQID

Question: How did the binding signal turn out when UGAGGUAGUAGGUUGUGUGGUU was run?
Answer: 436 ± 32.2 fluorescence intensity

Question: With AGAGGUAGUAGGUUGCAUAGUU as the sequence, how does the binding signal read?
Answer: 46.8 ± 0.523 fluorescence intensity

Question: UAGCUUAUCAGACUGAUGUUGA was tested. Which binding signal did it give?
Answer: 31.1 ± 0.919 fluorescence intensity

Question: UGAGGUAGUAGGUUGUAUAGUU was tested. Which binding signal did it give?
Answer: 34.3 ± 0.7 fluorescence intensity

Question: With UGAGGUAGUAGGUUGUAUGGUU as the sequence, how does the binding signal read?
Answer: 95 ± 11.4 fluorescence intensity

Question: With CAGUGCAAUGAUGAAAGGGCAU as the sequence, how does the binding signal read?
Answer: 111.8 ± 0.544 fluorescence intensity

The sequences below were run against RBPMS (Homo sapiens, UniProt Q93062) in the same assay as above. Details: ssRNA.
RBPMS, sequence (Q93062 1-125): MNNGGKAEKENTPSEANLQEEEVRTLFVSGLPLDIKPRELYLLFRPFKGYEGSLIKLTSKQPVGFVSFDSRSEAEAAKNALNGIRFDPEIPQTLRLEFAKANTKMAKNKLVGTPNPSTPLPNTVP

Question: For UGAGGUAGUAGGUUGUGUGGUU, which binding signal is on record?
Answer: 168 ± 4.32 fluorescence intensity

Question: For AGAGGUAGUAGGUUGCAUAGUU, which binding signal is on record?
Answer: 754 ± 55.2 fluorescence intensity

Question: With UGAGGUAGUAGGUUGUAUAGUU as the sequence, how does the binding signal read?
Answer: 63.4 ± 5.39 fluorescence intensity

Question: For UGAGGUAGUAGGUUGUAUGGUU, which binding signal is on record?
Answer: 145 ± 43.8 fluorescence intensity

Question: CAGUGCAAUGAUGAAAGGGCAU was tested. Which binding signal did it give?
Answer: 844 ± 72.7 fluorescence intensity

What follows are sequences tested against T6, TRA2B (Homo sapiens, UniProt P62995) in the same assay as above. Details: ssRNA.
T6 sequence: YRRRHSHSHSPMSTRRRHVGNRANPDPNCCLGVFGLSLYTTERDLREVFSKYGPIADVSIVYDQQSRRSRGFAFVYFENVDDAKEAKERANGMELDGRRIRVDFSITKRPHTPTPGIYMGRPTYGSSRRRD

Question: With UGAGGUAGUAGGUUGUGUGGUU as the sequence, how does the binding signal read?
Answer: 748 ± 54 fluorescence intensity

Question: AGAGGUAGUAGGUUGCAUAGUU was tested. Which binding signal did it give?
Answer: 1220 ± 41.8 fluorescence intensity

Question: For UGAGGUAGUAGGUUGUAUAGUU, which binding signal is on record?
Answer: 97.2 ± 22.2 fluorescence intensity

Question: How did the binding signal turn out when UGAGGUAGUAGGUUGUAUGGUU was run?
Answer: 1050 ± 32.8 fluorescence intensity

Question: How did the binding signal turn out when CAGUGCAAUGAUGAAAGGGCAU was run?
Answer: 656 ± 15.9 fluorescence intensity

These sequences were tested against T7, SFRS12 (Homo sapiens, UniProt Q8WXA9) in the same assay as above. Details: ssRNA.
T7 sequence: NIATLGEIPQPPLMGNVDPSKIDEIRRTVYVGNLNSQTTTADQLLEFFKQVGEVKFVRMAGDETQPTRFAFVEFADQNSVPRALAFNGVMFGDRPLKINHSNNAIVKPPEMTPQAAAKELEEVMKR

Question: UGAGGUAGUAGGUUGUGUGGUU was tested. Which binding signal did it give?
Answer: 314 ± 21.7 fluorescence intensity

Question: Which binding signal does the source give for AGAGGUAGUAGGUUGCAUAGUU here?
Answer: 364 ± 21 fluorescence intensity

Question: With UAGCUUAUCAGACUGAUGUUGA as the sequence, how does the binding signal read?
Answer: 30.2 ± 10.4 fluorescence intensity

Question: UGAGGUAGUAGGUUGUAUAGUU was tested. Which binding signal did it give?
Answer: 44.9 ± 2.62 fluorescence intensity

Question: UGAGGUAGUAGGUUGUAUGGUU was tested. Which binding signal did it give?
Answer: 264 ± 26.8 fluorescence intensity

Question: How did the binding signal turn out when CAGUGCAAUGAUGAAAGGGCAU was run?
Answer: 243 ± 4.09 fluorescence intensity
